# About 83,000 compounds went through this panel and 20% of them were active in at least one assay; those are over-represented in the sample as a whole.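 Interpretation: 100, growth as untreated; towards 0, rising growth inhibition; 0, no net growth; 0 to -100, cell death. Compounds scoring below 10 were considered active.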 Values without a mark were called inactive. The source made the active and inactive calls.
# How the values were obtained:
# Test in all cases: NCI-60 one-dose screen, 48 h (100 = growth as untreated, 0 = no growth, -100 = all killed)
# NCI-H226 lung = conditions: 10 µM unless noted
# NCI-H322M lung = conditions: 10 µM unless noted
# HOP-62 NSCLC = conditions: 10 µM unless noted
# NCI-H460 lung = conditions: 10 µM unless noted
# HOP-92 NSCLC = conditions: 10 µM
# NCI-H522 lung = conditions: 10 µM unless noted
# A549/ATCC NSCLC = conditions: 10 µM unless noted
# 786-0 renal = conditions: 10 µM unless noted
# COLO 205 colon = conditions: 10 µM unless noted
# DU-145 prostate = conditions: 10 µM unless noted
# K-562 leukemia = conditions: 10 µM unless noted
# MALME-3M melanoma = conditions: 10 µM unless noted
# MDA-MB-231 breast = conditions: 10 µM unless noted
# RXF 393 renal = conditions: 10 µM unless noted
# SF-268 CNS = conditions: 10 µM unless noted
# SF-295 CNS = conditions: 10 µM unless noted
# SF-539 CNS = conditions: 10 µM unless noted
# UACC-257 melanoma = conditions: 10 µM unless noted
# M14 melanoma = conditions: 10 µM unless noted
# NCI-H23 lung = conditions: 10 µM unless noted
SMILES,growth (NCI-H226 lung),growth (NCI-H322M lung),growth (HOP-62 NSCLC),growth (NCI-H460 lung),growth (HOP-92 NSCLC),growth (NCI-H522 lung),growth (A549/ATCC NSCLC),growth (786-0 renal),growth (COLO 205 colon),growth (DU-145 prostate),growth (K-562 leukemia),growth (MALME-3M melanoma),growth (MDA-MB-231 breast),growth (RXF 393 renal),growth (SF-268 CNS),growth (SF-295 CNS),growth (SF-539 CNS),growth (UACC-257 melanoma),growth (M14 melanoma),growth (NCI-H23 lung)
COc1cc(OC)cc(C(=O)Nc2cccc(C#Cc3cccc4[nH]nc(N)c34)c2)c1,30.8%,53.6%,39%,13%,43%,2.45% (active),33.7%,46.5%,6.38% (active),28.6%,8.84% (active),40.5%,19.1%,-19.4% (active),33%,27.5%,-63.9% (active),53.4%,-2.56% (active),
COc1ccc(/C=N/NC2=NC3C(S2)N(C)C(=O)N3C)cc1 (stereo unspecified),57.9%,47.5%,29.1%,9.74% (active),30.7%,-9.16% (active),48.6%,43.9%,7.48% (active),25.2%,9.56% (active),39%,44.9%,-19.3% (active),47.6%,10.6%,2.22% (active),79.8%,32.5%,
COc1ccc(-c2nc3cccc(O)c3c(=O)n2Cc2ccccc2)cc1COc1ccc(NC(C)=O)cc1,,67.6% [3 µM],43.6% [3 µM],4.9% [3 µM] (active),,52.5% [3 µM],44.9% [3 µM],54.7% [3 µM],49.8% [3 µM],50.2% [3 µM],18.9% [3 µM],,64.2% [3 µM],52.6% [3 µM],58.2% [3 µM],23.8% [3 µM],40.1% [3 µM],67.2% [3 µM],53.8% [3 µM],62.5% [3 µM]
CC(C)(C)c1ccc(C(=O)Nc2sc3c(c2C(N)=O)CC/C(=N\O)C3)cc1,,56.9%,51.9%,4.25% (active),,-2.43% (active),24.1%,27.5%,4.38% (active),42.2%,7.83% (active),,14.1%,-14.3% (active),32%,16.8%,21.6%,5.76% (active),25%,7.05% (active)
Cc1cc(C(NC(=O)CCCCCNc2cccc3c2C(=O)N(C2CCC(=O)NC2=O)C3=O)c2ccc3c(c2)OC(F)(F)O3)c(O)c2ncccc12 (stereo unspecified),72.8%,71.1%,51.1%,14.7%,4.13% (active),72.1%,66.7%,79.2%,111%,51.9%,30.2%,84.5%,55.2%,86.4%,47.8%,48.2%,56.3%,98.5%,70.2%,
